The list is not random: actives were taken first. Their share in the collection is about 19%.
TDP1 cell noCPT: qHTS for Inhibitors of human tyrosyl-DNA phosphodiesterase 1 (TDP1): qHTS in cells in absence of CPT. DT40 Tdp1-/- hTDP1 cells, no CPT, ATP luminescence, 48 h. AID 686978, 2013. 420,000 compounds, 15% hits. Potency, µM (titrated, usually from 46.2 µM), for inactives: at the highest dose activity change, negative = growth inhibition, usual class: inhibitors; further: potency means the concentration at half of the fitted maximal effect; nearly all actives have a fitted effect of over 55% in size
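Luminescent ATP content (CellTiter-Glo) served as the growth readout. Knockout chicken DT40 cells expressing human TDP1 were exposed to compounds without camptothecin for a minimum 48 hr at 37 °C.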
DT40 TDP1 CPT: growth inhibition of DT40 Tdp1-/-;hTDP1 cells with camptothecin (screen for TDP1 inhibitors); chicken DT40 Tdp1-/-;hTDP1 cells + 20 nM CPT, ATP luminescence, 48 h; Potency, µM (series often up to 46.2 µM), for the others: top-dose activity change, negative = growth inhibition, usual class: inhibitors; 420,000 compounds, 12% hits; further: potency means the concentration at half of the fitted maximal effect; nearly all actives have a fitted effect of over 55% in size
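Cell growth measured by CellTiter-Glo luminescence after a minimum 48 h, 37 C compound exposure with 20 nM CPT in Tdp1-knockout DT40 cells stably expressing hTDP1, seeded 400/well; qHTS titration format.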
HT1080 IDH1KD tx: toxicity to HT-1080 IDH1 knockdown cells (counter line). Potency, µM (titrated, usually from 46.1 µM), for inactives: at the top dose activity, negative = toxicity, actives largely listed as cytotoxic. 360,000 compounds, 2% hits. HT-1080 IDH1 knockdown viability, ATP luminescence, 48 h;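 further: potency means the concentration at half of the fitted maximal effect; 0% = DMSO wells and -100% = cell-free medium wells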
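HT-1080-IDH1KD cells (IDH1 knocked down), 750/well in RPMI with 5% FBS, treated with compound 48 h at 37 degrees C. Viability by CellTiter-Glo luminescence, normalised to DMSO and no-cell wells; concentration-response curves classed.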
IL-1B inflam inh: inflammasome signaling inhibition, IL-1 beta readout; AID 743279; THP-1 LPS/ATP IL-1B secretion, AlphaLISA, 16 h; active compounds read low; 360,000 compounds, 4.7% hits; activity change, % at 57.5 µM; in the data active means activity change below about -50%; inconclusive means mostly about -30% to -49%
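THP-1 cells pretreated 1 hr with compounds (up to 57.5 uM final), then stimulated with LPS (250 ng/mL final) plus ATP (1.25 mM final); secreted IL-1B measured by AlphaLISA after 16 hr, decreased signal indicating inhibition.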
HT1080NT lethal: kills 2HG-producing HT-1080-NT fibrosarcoma cells; HT-1080-NT fibrosarcoma viability, CellTiter-Glo ATP luminescence, 48 h; Potency, µM (doses to about 46.1 µM), inactives show top-dose activity, negative = less viability, usual class: cytotoxic; 360,000 compounds, 1.6% hits; AID 686970;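 further: NT is the 2HG producing partner of a matched IDH1 knockdown line; potency means the concentration at half of the fitted maximal effect; 0% = DMSO-treated cells and -100% = media-only wells without cells; nearly all actives have a fitted effect of over 55% in size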
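Fibrosarcoma NT cells, 750 per well in 5% FBS RPMI, were exposed to compound for 48 hours. Viability: CellTiter-Glo luminescence.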
* marks the source's active call; other numbers are inactive results; ? = inconclusive; . = no result given; ! = not active in a repeat. Unless noted, the call rests on the fitted dose curve; in most records, active means well fitted curve in the direction sought with a large enough effect; inconclusive means small, poorly fitted or top-dose-only effect, or another doubt; inactive means no such curve, though single readings can be large; an effect the other way counts as inactive or inconclusive. Unless noted, on the % scale 0 is the no-effect control and ±100 the full control effect.

SMILES	TDP1 cell noCPT	DT40 TDP1 CPT	HT1080 IDH1KD tx	IL-1B inflam inh	HT1080NT lethal
O=C(CSc1n[nH]c(-c2cccs2)n1)NCCc1ccccc1	?	?	-3%	25	-9%
CCOC(=O)c1c(C)nn(-c2ccc(NC(=O)c3cccs3)cc2)c1C	16µM*	23µM*	?	-96*	?
Cc1ccc(NC(=O)Nc2cccs2)c(C)c1	?	15µM*	.	.	.
O=C(O)c1ccccc1C(=O)NC1Cc2ccccc2C1	-7%	-8%	18%	-5	21%
Cc1ccc(C(=O)N2CCCc3ccccc32)c(F)c1F	?	-25%	-2%	17	21%
CCCCCCNC(=O)O[C@H]1Cn2c(=O)ccc(=O)n2[C@@H]2CN(S(=O)(=O)c3ccc(C)cc3)C[C@]12O	3.7µM*	4.6µM*	23µM*	-106*	16µM*
CC1=C(C(=O)N2CCOCC2)CC(CC(=O)NC2CCCCC2)C(=O)N1Cc1ccc(C(C)(C)C)cc1 (stereo not given)	21µM*	?	-3%	-13	17%
Cc1cc(/C=N/NC(N)=S)c(C)n1-c1cccc(Cl)c1	16µM*	13µM*	-12%	82	-29%
Cc1cc(NO)c(C(C)C)cc1N=O	10µM*	8.2µM*	-21%	-85*	-19%
CSCCC(NC(=O)c1ccco1)C(=O)N1CCN(C(c2ccccc2)c2ccccc2)CC1 (stereo not given)	16µM*	23µM*	-2%	?	-9%
COc1ccc(NC(=O)c2cc(-c3cc(Cl)ccc3OC)n[nH]2)cc1OC	?	21µM*	?	-65*	?
Cn1ncc(N=Cc2ccccc2)c1C(N)=O	-17%	0%	17%	16	21%
CSCCC(NS(=O)(=O)c1ccc2c(c1)OCCO2)C(=O)N(C)Cc1ccc(F)cc1 (stereo not given)	13µM*	23µM*	-6%	-1	-1%
O=C1CC(C(=O)N(CC2CCCO2)C(C(=O)NC2CCCCC2)c2ccncc2)CS1 (stereo not given)	-14%	-17%	-4%	16	2%
O=C(COc1ccc(Cl)cc1)N1CCN(Cc2ccc3c(c2)OCO3)CC1	?	?	11%	-51*!	28%
Cc1cc(C(=O)CSc2nn(-c3ccccc3)c(=S)s2)c(C)n1Cc1ccco1	?	?	-4%	-7	-2%
CCC(=O)N(C(=O)CC)N1CCN(c2ccncc2S(=O)(=O)N2CCCCC2)CC1	?	?	-1%	9	3%
CCOC(=O)c1c(NC(=O)CSc2nc3ccccc3s2)sc(C(C)=O)c1C	16µM*	7.3µM*	-3%	11	?
O=S(=O)(NCc1nnnn1-c1ccc(F)cc1)c1ccc(F)cc1	-13%	-11%	2%	17	-2%
CCOC(=O)C1(CC2CC2)CCN(Cc2ccc(C(=O)OC)cc2)CC1	23µM*	?	20%	5	-1%
C#CC[N+](C)(C)CCCCCCCC	?	?	?	-54*	?
CC(Cc1c[nH]c2ccccc12)C(=O)N1CCN(c2ccccc2F)CC1 (stereo not given)	-21%	?	1%	25	0%
O=C1C=CC2(C=C1)O[C@H](Cc1ccccc1)[C@@H](Cc1ccccc1)O2	0.65µM*	1µM*	1.2µM*	-100*	3.7µM*
COc1ccc(O)c(-c2cc(-c3ccccc3Cl)[nH]n2)c1	-30%	?	-13%	27	-10%
O=C(Nc1ncccc1O)c1ccc2c(c1)OCCO2	15µM*	23µM*	-3%	12	-9%
SMILES	TDP1 cell noCPT	DT40 TDP1 CPT	HT1080 IDH1KD tx	IL-1B inflam inh	HT1080NT lethal
CCOC(=O)C1CCCN(C(=O)c2c(-c3ccccc3)noc2C)CC1 (stereo not given)	-16%	?	2%	6	22%
COc1cccc(C2=CC(=O)C[C@H](c3ccc(Cl)cc3)C2)c1OC	?	23µM*	-10%	?	-17%
C/C(=N\Nc1nc(C)cc(-c2ccccc2)n1)c1ccc(O)cc1	4.6µM*	7.3µM*	-14%	-74*	10µM*
C[C@H](CO)N1C[C@H](C)[C@@H](CN(C)C(=O)Nc2ccc(C(F)(F)F)cc2)Oc2ccc(NS(=O)(=O)c3cccs3)cc2C1=O	-15%	?	0%	-8	0%
CC(=O)NC12CC3CC(C1)CC(C(=O)OCC(=O)c1ccc4c(c1)OCCO4)(C3)C2	?	?	-6%	-10	-9%
CCc1c(C)nc2[nH]nc(-c3ccccc3)n2c1=O	?	?	16%	28	19%
CCOC(=O)c1c(-c2ccc(C)o2)csc1N	-7%	-7%	-1%	-11	0%
COc1ccc(OC)c(S(=O)(=O)N2CCCC2C(=O)N2CCc3ccccc3C2)c1 (stereo not given)	23µM*	15µM*	11%	-8	2%
CCOP(=O)(c1ccccc1)c1nc(-c2ccccc2Cl)oc1N1CCCCC1 (stereo not given)	?	?	?	-67*	?
CCN(c1ccccc1)S(=O)(=O)c1ccc2c(c1)C(C)(C)C(=O)N2C	?	5%	1%	-2	4%
CCc1cccc(-n2nnc(S(=O)(=O)c3ccc(OC)cc3)c2C)c1	?	-19%	.	.	.

Source: PubChem BioAssay (National Center for Advancing Translational Sciences (NCATS))
